# In PubChem BioAssay (NCI):
# The panel holds about 79,000 compounds, 15% with a hit somewhere; the sample as a whole holds those more often. A number with no mark means an inactive call. Activity calls are given as the source filed them. Cut-off read from the data, not from the text of the source: active = growth inhibition above about 70%; inactive = the rest.
# Assays:
# [1] = NCI Yeast Anticancer Drug Screen. Data for the rad50 strain (AID 155);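 note: 0% = growth of vehicle-only cultures of the same strain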; settings: S. cerevisiae rad50 strain growth inhibition; at 50.0 µM; hits give high values
# Summary of the method: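 Growth of the mutant yeast was measured after compound exposure and referenced to vehicle-treated cultures.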
# [2] = NCI Yeast Anticancer Drug Screen. Data for the mec2-1 strain (AID 157); settings: S. cerevisiae mec2-1 strain, at 50.0 µM, hits give high values
# Summary of the method: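 Vehicle-treated cultures served as reference for growth inhibition of compound-exposed mec2-1 yeast.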
# [3] = NCI Yeast Anticancer Drug Screen. Data for the sgs1 mgt1 strain (AID 161);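 note: 0% = growth of cultures given vehicle only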; settings: S. cerevisiae sgs1 mgt1 strain, at 50.0 µM, hits give high values
# Summary of the method: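 Mutant yeast exposed to compound; growth scored against vehicle-only wells.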
# [4] = NCI Yeast Anticancer Drug Screen. Data for the bub3 strain (AID 167); settings: S. cerevisiae bub3 mutant strain, at 50.0 µM, hits give high values
# Summary of the method: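 Whole-cell yeast assay. The mutant strain was incubated with compounds, and growth inhibition was determined by comparison with vehicle-treated cells.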
# [5] = NCI Yeast Anticancer Drug Screen. Data for the mlh1 rad18 strain (AID 175); settings: S. cerevisiae mlh1 rad18 strain growth inhibition; at 50.0 µM; hits give high values
# Summary of the method: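 Vehicle-treated cultures served as the reference for growth inhibition in a yeast strain carrying DNA damage repair alterations exposed to each compound.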
Compound,growth inhibition [1],growth inhibition [2],growth inhibition [3],growth inhibition [4],growth inhibition [5]
COc1ccc2nc3cc(Cl)ccc3c(C=O)c2c1,-0.15%,7.65%,5.75%,-4.3%,-2.25%
C/C(=N\N=C(N)N)C(CN(CC(C)C)CC(C)C)C(=O)Nc1ccc(C)cc1C (stereo not given),7.6%,6.55%,10.3%,-3.85%,13.8%
Cc1ccc(C(=O)OC(C)C)cc1N=NN(C)C,32.4%,-11.4%,11.1%,6.45%,-15.9%
C1CCC(C2CCC(C3CCCCC3)CC2)CC1 (stereo not given),-14.1%,-8.75%,-9.55%,6.35%,6.15%
Clc1cc2nc(C3CCCO3)[nH]c2cc1Cl (stereo not given),24.3%,2.15%,29.5%,19.9%,55.2%
CCCCCCCCCCCCCCCCSS(=O)(=O)O,8.5%,15.7%,15.8%,0.15%,4.9%
O=C(O)CCCC#CCCCC(=O)O,10.4%,4.5%,2%,25.8%,-13.7%
CCCc1[nH]n(-c2ccccc2)c(=O)c1N=Nc1ccc(Cl)cc1,-4.25%,-6.65%,-9.95%,-7.6%,-0.8%
CCNCCCCNCC,4.25%,-14.9%,-18.6%,-3.85%,2.3%
CCC(c1ccc(OCC(=O)N2CC2)cc1)C(CC)c1ccc(OCC(=O)N2CC2)cc1 (stereo not given),11.8%,10.3%,13.5%,-0.35%,1.75%
COc1ccc(-c2c(C(=O)O)cc(O)c3c(OC)c(OC)c(OC)cc23)cc1OC,-2.8%,4%,-17.6%,2.7%,32.5%
CC(C)NC(=O)OCc1c(COC(=O)NC(C)C)n(C)c2c1ccc1ccccc12,89.8% (active),84.8% (active),83.8% (active),87.5% (active),85.5% (active)
COc1cc(/C=C/c2ccccn2)oc(=O)c1,5.2%,-6.7%,-2.05%,-12.1%,7.9%
N#CSc1nc[nH]c1C(N)=O,-38.2%,-12.4%,3.45%,-26.3%,-4.4%
FC(F)(F)c1ccc(C2SCc3nc4ccccc4n32)cc1 (stereo not given),-43%,-5.4%,-1.95%,-14.2%,11.3%
CC[N+]1(C)CCC(CN2c3ccccc3Sc3ccccc32)C1 (stereo not given),31.4%,22.6%,38.5%,6%,43.3%
CC1=CC2=C(OCO1)C(=O)c1ccccc1C2=O,7.25%,14.6%,-21.6%,44.3%,8.95%
CNC(=S)n1ncnc1N,11%,-5.95%,-2.9%,-3.75%,8.25%
CC(=O)C(c1ccccc1)N(CCO)Cc1ccccc1 (stereo not given),8.15%,-6%,-5.9%,7.45%,1.8%
O=C(Nc1cc2[nH]c(=O)c3ccccc3c2cc1[N+](=O)[O-])C(F)(F)F,40%,-5.85%,10.8%,-12.4%,0.25%
CCOC(=O)NNC(N)=O,-2.8%,-19.2%,-18%,1.8%,-10.5%
O=C([O-])c1ccc2c(c1)-c1nc-2nc2[n-]c(nc3nc(nc4[n-]c(n1)c1ccc(C(=O)[O-])cc41)-c1cc(C(=O)[O-])ccc1-3)c1ccc(C(=O)[O-])cc21.[Fe+2],-1.2%,-0.5%,-13.6%,7.5%,-1.75%
